# Assay results: ChEMBL document CHEMBL1961873, “Compounds: GSK PKIS; Assays: Nanosyn kinase panel” (2012)
# Assays:
# [1] = target: T1, Mitogen-activated protein kinase 12 (Homo sapiens) (UniProt P53778); details: at 1 µM;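 also: values are averaged p38gamma kinase inhibition readings, compounds tested at 1 µM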
# T1 sequence (whole entry): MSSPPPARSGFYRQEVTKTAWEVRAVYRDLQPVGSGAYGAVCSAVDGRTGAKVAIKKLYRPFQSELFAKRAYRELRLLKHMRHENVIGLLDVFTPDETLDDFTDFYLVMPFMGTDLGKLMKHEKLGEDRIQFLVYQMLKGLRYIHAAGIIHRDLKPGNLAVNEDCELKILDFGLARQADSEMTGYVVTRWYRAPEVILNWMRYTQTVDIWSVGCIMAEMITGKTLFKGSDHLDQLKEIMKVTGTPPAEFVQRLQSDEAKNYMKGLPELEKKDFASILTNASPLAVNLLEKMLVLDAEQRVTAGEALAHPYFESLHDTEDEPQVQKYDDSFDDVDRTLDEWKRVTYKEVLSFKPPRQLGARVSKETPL
# [2] = target: SRSF protein kinase 1 (Homo sapiens) (UniProt Q96SB4); details: at 0.1 µM
# Sequence of SRSF protein kinase 1 (Homo sapiens) (Q96SB4 whole entry, canonical isoform): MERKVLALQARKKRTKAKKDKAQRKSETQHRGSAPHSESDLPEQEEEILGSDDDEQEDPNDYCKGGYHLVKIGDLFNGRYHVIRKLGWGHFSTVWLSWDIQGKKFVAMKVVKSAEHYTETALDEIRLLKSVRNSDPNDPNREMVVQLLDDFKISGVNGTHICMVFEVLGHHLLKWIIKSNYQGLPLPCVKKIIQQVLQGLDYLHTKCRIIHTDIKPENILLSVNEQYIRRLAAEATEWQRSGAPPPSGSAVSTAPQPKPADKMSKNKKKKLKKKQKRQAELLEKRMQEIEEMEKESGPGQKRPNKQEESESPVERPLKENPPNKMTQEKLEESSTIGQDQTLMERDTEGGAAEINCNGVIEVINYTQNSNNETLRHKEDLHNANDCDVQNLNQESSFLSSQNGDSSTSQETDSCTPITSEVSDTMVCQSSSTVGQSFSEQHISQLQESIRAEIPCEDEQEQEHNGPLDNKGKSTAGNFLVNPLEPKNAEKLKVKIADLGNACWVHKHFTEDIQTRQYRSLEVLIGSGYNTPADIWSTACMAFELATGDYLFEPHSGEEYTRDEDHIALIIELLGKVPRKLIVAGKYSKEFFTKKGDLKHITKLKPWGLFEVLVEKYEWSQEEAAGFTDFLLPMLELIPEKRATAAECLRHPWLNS
# [3] = target: SRSF protein kinase 1 (Homo sapiens) (UniProt Q96SB4); details: at 1 µM
# [4] = target: Phosphatidylinositol 4,5-bisphosphate 3-kinase catalytic subunit alpha isoform (Homo sapiens) (UniProt P42336); details: at 0.1 µM
# Sequence of Phosphatidylinositol 4,5-bisphosphate 3-kinase catalytic subunit alpha isoform (Homo sapiens) (P42336 whole entry, canonical isoform): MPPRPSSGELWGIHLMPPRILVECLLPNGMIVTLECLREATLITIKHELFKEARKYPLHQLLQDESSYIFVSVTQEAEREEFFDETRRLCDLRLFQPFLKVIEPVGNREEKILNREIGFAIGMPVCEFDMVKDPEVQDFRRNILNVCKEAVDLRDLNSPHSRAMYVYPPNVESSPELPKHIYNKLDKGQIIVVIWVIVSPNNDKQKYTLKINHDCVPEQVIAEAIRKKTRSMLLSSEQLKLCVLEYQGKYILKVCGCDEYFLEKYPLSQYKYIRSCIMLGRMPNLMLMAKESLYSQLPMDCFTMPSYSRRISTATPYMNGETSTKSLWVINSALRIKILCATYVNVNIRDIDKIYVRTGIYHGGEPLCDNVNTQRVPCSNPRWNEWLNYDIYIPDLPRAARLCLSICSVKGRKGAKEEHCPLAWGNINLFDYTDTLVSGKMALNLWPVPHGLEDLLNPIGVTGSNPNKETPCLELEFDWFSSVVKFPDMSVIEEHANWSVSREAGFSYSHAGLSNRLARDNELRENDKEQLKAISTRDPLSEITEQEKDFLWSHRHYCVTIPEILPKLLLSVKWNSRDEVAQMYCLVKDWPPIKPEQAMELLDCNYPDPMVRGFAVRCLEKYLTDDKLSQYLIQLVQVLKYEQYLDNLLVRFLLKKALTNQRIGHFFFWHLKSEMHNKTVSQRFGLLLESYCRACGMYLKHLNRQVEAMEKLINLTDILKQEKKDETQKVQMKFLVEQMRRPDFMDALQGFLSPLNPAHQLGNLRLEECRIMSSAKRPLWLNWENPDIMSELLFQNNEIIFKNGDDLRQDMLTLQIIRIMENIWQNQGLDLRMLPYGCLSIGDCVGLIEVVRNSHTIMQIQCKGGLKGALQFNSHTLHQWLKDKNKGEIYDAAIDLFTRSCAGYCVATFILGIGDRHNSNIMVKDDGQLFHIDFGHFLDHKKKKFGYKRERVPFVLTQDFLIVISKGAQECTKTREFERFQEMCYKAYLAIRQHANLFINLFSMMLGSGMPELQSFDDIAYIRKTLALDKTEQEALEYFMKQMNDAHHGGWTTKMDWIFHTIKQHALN
# [5] = target: Phosphatidylinositol 4,5-bisphosphate 3-kinase catalytic subunit alpha isoform (Homo sapiens) (UniProt P42336); details: at 1 µM
# [6] = target: T2, Phosphatidylinositol 4,5-bisphosphate 3-kinase catalytic subunit delta isoform (Homo sapiens) (UniProt O00329); details: at 0.1 µM
# T2 sequence (whole entry): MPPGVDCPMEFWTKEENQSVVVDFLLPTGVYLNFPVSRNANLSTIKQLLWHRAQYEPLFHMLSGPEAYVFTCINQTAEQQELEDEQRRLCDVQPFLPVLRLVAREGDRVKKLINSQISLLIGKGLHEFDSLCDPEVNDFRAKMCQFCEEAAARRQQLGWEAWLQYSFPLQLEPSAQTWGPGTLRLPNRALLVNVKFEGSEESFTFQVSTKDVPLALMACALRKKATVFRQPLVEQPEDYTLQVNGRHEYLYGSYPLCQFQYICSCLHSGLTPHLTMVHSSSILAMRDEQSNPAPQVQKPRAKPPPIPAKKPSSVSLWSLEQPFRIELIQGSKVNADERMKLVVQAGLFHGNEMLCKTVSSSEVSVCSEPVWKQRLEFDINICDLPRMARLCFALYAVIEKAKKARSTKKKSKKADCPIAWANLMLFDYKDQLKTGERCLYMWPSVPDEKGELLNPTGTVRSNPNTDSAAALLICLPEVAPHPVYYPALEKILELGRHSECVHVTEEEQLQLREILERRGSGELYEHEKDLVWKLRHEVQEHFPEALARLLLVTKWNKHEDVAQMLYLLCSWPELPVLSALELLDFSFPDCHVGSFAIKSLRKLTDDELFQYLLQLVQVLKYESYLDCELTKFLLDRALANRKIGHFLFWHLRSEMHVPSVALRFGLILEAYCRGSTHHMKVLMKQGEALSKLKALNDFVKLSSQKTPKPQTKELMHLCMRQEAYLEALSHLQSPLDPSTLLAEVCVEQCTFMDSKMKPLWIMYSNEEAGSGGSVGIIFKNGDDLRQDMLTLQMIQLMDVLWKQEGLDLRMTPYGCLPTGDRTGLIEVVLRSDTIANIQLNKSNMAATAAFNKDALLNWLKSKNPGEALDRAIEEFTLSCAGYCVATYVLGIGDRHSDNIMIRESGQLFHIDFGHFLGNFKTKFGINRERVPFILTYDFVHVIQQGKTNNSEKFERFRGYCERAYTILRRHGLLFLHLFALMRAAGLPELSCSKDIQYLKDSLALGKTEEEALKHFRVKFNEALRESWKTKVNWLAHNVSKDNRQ
# [7] = target: T2, Phosphatidylinositol 4,5-bisphosphate 3-kinase catalytic subunit delta isoform (Homo sapiens); details: at 1 µM
# [8] = target: Phosphatidylinositol 4-kinase beta (Homo sapiens) (UniProt Q9UBF8); details: at 0.1 µM
# Sequence of Phosphatidylinositol 4-kinase beta (Homo sapiens) (Q9UBF8 2-816 limits assumed): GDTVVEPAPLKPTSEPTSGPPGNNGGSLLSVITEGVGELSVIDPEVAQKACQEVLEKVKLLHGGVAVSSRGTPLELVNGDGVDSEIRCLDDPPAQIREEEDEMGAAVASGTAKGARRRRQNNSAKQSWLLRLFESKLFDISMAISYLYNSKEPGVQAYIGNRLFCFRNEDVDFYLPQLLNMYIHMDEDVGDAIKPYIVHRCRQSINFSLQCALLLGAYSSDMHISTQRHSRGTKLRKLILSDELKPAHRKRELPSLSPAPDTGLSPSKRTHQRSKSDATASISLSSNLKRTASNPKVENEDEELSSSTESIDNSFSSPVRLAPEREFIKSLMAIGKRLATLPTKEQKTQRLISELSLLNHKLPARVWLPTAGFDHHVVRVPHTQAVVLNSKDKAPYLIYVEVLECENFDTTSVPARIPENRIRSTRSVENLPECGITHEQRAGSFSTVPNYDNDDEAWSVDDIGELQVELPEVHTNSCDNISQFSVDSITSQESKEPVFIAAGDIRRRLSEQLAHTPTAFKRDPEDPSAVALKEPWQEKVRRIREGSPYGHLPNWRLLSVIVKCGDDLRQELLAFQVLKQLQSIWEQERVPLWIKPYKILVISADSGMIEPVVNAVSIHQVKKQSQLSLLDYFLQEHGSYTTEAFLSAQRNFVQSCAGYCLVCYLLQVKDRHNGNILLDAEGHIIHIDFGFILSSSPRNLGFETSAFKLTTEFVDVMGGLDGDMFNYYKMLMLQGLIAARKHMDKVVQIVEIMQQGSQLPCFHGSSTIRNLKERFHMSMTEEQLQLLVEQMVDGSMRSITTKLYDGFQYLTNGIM
# [9] = target: Phosphatidylinositol 4-kinase beta (Homo sapiens) (UniProt Q9UBF8); details: at 1 µM
# [10] = target: Sphingosine kinase 1 (Homo sapiens) (UniProt Q9NYA1); details: at 0.1 µM
# Sequence of Sphingosine kinase 1 (Homo sapiens) (Q9NYA1 whole entry): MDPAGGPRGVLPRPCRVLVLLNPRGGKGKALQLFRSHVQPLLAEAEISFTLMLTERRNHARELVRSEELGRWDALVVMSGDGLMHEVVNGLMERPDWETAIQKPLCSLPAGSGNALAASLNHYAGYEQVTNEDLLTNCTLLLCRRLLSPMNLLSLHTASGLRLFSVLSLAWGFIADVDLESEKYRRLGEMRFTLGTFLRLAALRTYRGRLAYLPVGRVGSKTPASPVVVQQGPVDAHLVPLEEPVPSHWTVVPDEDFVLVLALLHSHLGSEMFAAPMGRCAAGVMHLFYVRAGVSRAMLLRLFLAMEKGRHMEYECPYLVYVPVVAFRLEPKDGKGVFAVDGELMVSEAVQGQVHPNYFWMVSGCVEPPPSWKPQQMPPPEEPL
# [11] = target: Sphingosine kinase 1 (Homo sapiens) (UniProt Q9NYA1); details: at 1 µM
# [12] = target: T3, Sphingosine kinase 2 (Homo sapiens) (UniProt Q9NRA0); details: at 0.1 µM
# T3 sequence (whole entry): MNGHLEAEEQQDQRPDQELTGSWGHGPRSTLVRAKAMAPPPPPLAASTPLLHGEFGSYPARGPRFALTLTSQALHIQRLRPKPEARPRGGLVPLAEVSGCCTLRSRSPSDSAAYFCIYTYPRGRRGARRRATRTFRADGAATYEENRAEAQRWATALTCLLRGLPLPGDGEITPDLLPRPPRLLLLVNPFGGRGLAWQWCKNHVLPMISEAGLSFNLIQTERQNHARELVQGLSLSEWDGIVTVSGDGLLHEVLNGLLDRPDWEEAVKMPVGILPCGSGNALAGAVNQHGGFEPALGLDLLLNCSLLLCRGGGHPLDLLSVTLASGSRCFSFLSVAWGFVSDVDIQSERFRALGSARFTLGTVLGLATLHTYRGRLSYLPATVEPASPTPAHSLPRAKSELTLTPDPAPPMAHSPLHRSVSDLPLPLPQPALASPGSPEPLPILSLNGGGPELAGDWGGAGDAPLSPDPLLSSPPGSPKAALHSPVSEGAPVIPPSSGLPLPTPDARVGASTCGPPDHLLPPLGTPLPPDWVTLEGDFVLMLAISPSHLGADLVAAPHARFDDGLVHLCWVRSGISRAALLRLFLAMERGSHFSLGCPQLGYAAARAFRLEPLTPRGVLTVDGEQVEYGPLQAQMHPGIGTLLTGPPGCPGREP
# [13] = target: T3, Sphingosine kinase 2 (Homo sapiens); details: at 1 µM
# [14] = target: Casein kinase II subunit alpha (Homo sapiens) (UniProt P68400); details: at 0.1 µM
# Sequence of Casein kinase II subunit alpha (Homo sapiens) (P68400 whole entry, looked up): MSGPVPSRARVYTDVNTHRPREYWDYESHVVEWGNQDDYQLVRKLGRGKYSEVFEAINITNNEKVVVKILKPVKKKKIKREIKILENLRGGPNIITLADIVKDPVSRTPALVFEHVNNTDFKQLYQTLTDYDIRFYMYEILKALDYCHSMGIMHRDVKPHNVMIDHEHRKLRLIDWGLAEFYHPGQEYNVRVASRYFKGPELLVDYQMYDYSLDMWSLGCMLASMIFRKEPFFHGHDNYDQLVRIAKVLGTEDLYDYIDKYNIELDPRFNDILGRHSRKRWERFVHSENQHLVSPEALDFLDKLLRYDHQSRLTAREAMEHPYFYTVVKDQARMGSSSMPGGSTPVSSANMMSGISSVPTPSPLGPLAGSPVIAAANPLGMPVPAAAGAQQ
# [15] = target: Casein kinase II subunit alpha (Homo sapiens) (UniProt P68400); details: at 1 µM
# [16] = target: T4, Inhibitor of nuclear factor kappa-B kinase subunit alpha (Homo sapiens) (UniProt O15111); details: at 0.1 µM
# T4 sequence (whole entry): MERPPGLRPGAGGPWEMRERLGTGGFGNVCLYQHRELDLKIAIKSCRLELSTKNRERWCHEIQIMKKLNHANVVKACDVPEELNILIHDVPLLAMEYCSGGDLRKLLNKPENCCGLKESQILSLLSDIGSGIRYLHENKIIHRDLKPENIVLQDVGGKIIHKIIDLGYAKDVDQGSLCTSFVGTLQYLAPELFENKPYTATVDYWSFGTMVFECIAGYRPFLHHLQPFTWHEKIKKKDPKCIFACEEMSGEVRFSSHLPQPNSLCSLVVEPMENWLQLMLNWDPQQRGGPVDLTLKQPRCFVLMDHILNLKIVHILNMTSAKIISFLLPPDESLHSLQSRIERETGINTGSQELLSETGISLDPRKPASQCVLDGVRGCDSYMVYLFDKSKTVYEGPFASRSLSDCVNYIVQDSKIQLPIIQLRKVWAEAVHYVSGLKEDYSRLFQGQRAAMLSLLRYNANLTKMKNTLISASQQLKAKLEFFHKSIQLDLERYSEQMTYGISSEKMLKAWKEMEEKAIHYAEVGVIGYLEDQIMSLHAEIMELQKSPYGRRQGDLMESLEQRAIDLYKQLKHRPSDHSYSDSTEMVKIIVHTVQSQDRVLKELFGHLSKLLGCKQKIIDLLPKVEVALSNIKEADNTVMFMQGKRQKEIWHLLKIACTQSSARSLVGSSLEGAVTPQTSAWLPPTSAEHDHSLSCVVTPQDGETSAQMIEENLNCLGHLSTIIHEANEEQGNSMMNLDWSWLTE
# [17] = target: T4, Inhibitor of nuclear factor kappa-B kinase subunit alpha (Homo sapiens); details: at 1 µM
# [18] = target: T5, Inhibitor of nuclear factor kappa-B kinase subunit beta (Homo sapiens) (UniProt O14920); details: at 0.1 µM
# T5 sequence (whole entry): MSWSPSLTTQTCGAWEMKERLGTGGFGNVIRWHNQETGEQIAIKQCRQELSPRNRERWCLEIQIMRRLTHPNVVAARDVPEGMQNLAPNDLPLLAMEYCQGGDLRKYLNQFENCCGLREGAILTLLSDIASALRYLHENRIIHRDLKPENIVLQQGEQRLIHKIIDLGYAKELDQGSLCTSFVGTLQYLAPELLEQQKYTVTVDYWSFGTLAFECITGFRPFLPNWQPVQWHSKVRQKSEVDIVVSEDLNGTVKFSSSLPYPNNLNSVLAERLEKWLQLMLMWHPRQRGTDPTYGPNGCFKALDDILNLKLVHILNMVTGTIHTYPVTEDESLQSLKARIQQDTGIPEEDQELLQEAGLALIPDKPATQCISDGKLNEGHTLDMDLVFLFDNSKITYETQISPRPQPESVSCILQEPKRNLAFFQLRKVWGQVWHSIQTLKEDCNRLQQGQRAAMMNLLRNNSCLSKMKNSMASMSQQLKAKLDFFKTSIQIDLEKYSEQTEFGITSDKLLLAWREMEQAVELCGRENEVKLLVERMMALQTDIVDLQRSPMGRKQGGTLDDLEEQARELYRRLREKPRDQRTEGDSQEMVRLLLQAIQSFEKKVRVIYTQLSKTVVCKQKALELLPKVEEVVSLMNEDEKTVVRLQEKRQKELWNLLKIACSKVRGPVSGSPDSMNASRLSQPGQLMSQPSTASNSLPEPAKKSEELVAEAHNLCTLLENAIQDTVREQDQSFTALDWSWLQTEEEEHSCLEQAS
# [19] = target: T5, Inhibitor of nuclear factor kappa-B kinase subunit beta (Homo sapiens); details: at 1 µM
# [20] = target: T6, Inhibitor of nuclear factor kappa-B kinase subunit epsilon (Homo sapiens) (UniProt Q14164); details: at 0.1 µM;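 also: mean inhibition of IKKε reported, from the GSK PKIS dataset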
# T6 sequence (whole entry): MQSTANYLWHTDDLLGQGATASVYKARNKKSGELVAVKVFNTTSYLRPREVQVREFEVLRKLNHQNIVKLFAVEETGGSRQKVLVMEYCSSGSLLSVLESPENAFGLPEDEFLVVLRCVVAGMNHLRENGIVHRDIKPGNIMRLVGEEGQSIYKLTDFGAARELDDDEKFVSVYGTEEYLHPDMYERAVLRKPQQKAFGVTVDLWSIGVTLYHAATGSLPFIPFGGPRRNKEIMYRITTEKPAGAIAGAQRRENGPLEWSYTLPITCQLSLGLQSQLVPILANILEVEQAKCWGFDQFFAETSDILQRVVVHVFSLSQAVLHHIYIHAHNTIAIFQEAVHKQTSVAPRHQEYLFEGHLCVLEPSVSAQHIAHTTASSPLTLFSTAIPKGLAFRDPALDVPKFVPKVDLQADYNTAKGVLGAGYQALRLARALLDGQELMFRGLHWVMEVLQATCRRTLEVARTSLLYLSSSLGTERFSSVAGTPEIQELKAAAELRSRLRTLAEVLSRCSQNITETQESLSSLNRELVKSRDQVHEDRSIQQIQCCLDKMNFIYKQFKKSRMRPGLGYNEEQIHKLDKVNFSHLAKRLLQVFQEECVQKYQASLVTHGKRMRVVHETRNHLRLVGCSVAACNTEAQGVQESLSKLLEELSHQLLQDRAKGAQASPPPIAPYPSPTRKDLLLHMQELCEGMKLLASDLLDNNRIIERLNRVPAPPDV
Structure (SMILES),inhibition [1],inhibition [2],inhibition [3],inhibition [4],inhibition [5],inhibition [6],inhibition [7],inhibition [8],inhibition [9],inhibition [10],inhibition [11],inhibition [12],inhibition [13],inhibition [14],inhibition [15],inhibition [16],inhibition [17],inhibition [18],inhibition [19],inhibition [20]
O=C1NC(=O)C(c2cccc(Cl)c2)=C1Nc1ccc(Cl)c(C(=O)O)c1,1.67%,-2.19%,-1.47%,3.63%,1.55%,1.72%,-0.43%,0.69%,-0.07%,0.25%,2.31%,-0.06%,0.61%,2.24%,7.88%,2.51%,-0.25%,3.73%,4.76%,6.56%
COc1cc(N2CCN(C(C)C)CC2)ccc1Nc1nc(Nc2ccc(F)cc2C(=O)NC[C@@H](O)CO)c2cc[nH]c2n1,2.97%,-0.39%,3.84%,4.55%,2.69%,1.37%,3.4%,-3.83%,-1.08%,1.31%,5.85%,0.95%,0.89%,4.77%,15.7%,6.97%,11.1%,7.85%,9.5%,8.4%
CS(=O)(=O)CCNCc1cc(-c2cc3c(Nc4ccc(OCc5cccc(F)c5)c(Cl)c4)ncnc3s2)cs1,6%,-3.5%,-2.78%,4.7%,5.78%,0.67%,7.33%,-1.24%,3.94%,1.57%,3.45%,-0.27%,0.36%,–,2.87%,10.9%,9.95%,7.54%,6.76%,6.48%
Fc1ccc(-c2ncn(C3CCNCC3)c2-c2ccnc(Oc3ccc(Oc4ccccc4)cc3)n2)cc1,–,-3.18%,-2.43%,3.74%,2.92%,-0.16%,2.82%,-2.22%,5.8%,1.17%,-0.85%,-0.41%,-0.56%,4.31%,4.14%,4.44%,5.03%,5.84%,6.14%,7.47%
Fc1ccc(-c2ncn(C3CCNCC3)c2-c2ccnc(Oc3ccc(F)c(F)c3)n2)cc1,–,-3.26%,-1.49%,3.43%,3.41%,1.7%,3.53%,-1.47%,1.86%,1.28%,-0.78%,1.4%,-2.94%,1.69%,3.12%,-1.24%,3.68%,6.9%,5.72%,6.6%
CCN(CC)Cc1ccc(Nc2nccc(-c3cnn4ncccc34)n2)cc1,6.9%,-2.98%,-1.36%,3.82%,11.4%,6.31%,40.2%,-2.34%,4.5%,0.05%,7.74%,4.29%,2.72%,10.9%,31.1%,3.66%,34.9%,7.57%,17.5%,8.95%
c1ccc(-c2n[nH]cc2-c2ccnc(-c3ccc(OCCN4CCOCC4)cc3)c2)nc1,0.29%,2.99%,-0.67%,0.37%,0.17%,2.7%,3.02%,-0.93%,-1.19%,-5.06%,-1.7%,0.79%,-2.14%,-3.28%,-4.72%,-2.42%,-8.48%,-4.16%,-6.86%,-5.44%
